Source: PubChem BioAssay (NCI)
This is part of a sample that, as a whole, favours compounds with a hit. Of some 83,000 tested, about 20% had one in any assay.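 Step 1: grow cells in 96-well plates. Step 2: add test compound at a single concentration. Step 3: incubate 48 h. Step 4: record percent growth.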 Values without a mark were called inactive. Active and inactive are the calls of the source.

test system: SNB-75 CNS; experiment: NCI-60 one-dose screen, 48 h (100 = growth as untreated, 0 = no growth, -100 = all killed); conditions: 10 µM
Procedure: Growth inhibition of the SNB-75 human tumor cell line is measured as a screen for anti-cancer activity. Cells are grown in 96 well plates and exposed to the test compound for 48 hours. Compounds are tested at a single concentration, which is 10^-5 M for most compounds. The reported endpoint is percent growth (GI% or GIPRCNT), where numbers from 0 - 100% represent growth inhibition, and numbers from -100% - 0 represent cell death. For example, a value of 40 represents 60% growth inhibition. A value of 0 means no net growth occurred over the course of the experiment. A value of -40 indicates 40% of cells at the beginning of the experiment died by the end of the experiment. A value of -100 means all cells are dead at the end of the experiment.
NCI-60 Human Tumor Cell Lines Screen was performed using the standard one-dose NCI protocol, which is described in more detail at https://dtp.cancer.gov/discovery_development/nci-60/default.htm.
Compounds with GIPRCNT values below 10 were considered active. Activity score was based on GIPRCNT using the following formula: […]
Score is 0 for GIPRCNT values of 100 or above, 50 for GIPRCNT values of 0, and 100 for GIPRCNT values of -100.

| SMILES | growth |
| --- | --- |
| C#C[C@]1(O)CC[C@H]2[C@@H]3CC=C4c5sc(Nc6ccc(C(F)(F)F)cn6)nc5CC[C@]4(C)[C@H]3CC[C@@]21C | 28.5% |
| COc1ccc(NCc2cn(-c3ccc(C(=O)O)cc3)nc2-c2ccc(F)cc2)cc1C(F)(F)F | 79.1% |
| Cc1ccc(S(=O)(=O)N2CCN(S(=O)(=O)c3oc(-c4ccccc4)nc3C#N)CC2)cc1 | 92.6% |
| Cc1ccc2c(c1)C(=O)/C(=C/c1c[nH]c3ccccc13)S2 | 41.1% |
| Cn1cc(-c2cc3nc(-c4c[nH]c5ccccc45)cc(N)n3n2)c2cc(Cl)ccc21 | -65.9% (active) |
| CCOc1ccc(/C=N/NC(=O)Cn2nc(Cc3ccc(OC)cc3)c3onc(C)c3c2=O)cc1 | -39.9% (active) |
| Cc1ccc2sc3c(c2c1)Oc1nc[nH]c(=O)c1C3c1cccc(F)c1 (stereo not given) | 84.2% |
| C#C[C@]1(O)CC[C@H]2[C@@H]3CC=C4c5sc(Nc6cc(C)cc(C)n6)nc5CC[C@]4(C)[C@H]3CC[C@@]21C | 33.9% |
| COc1cc(C2CC(c3ccc(Oc4ccc(Cl)cc4)cc3)=NN2c2nc(-c3ccc(Cl)cc3)c(C#N)c(N3CCOCC3)n2)cc(OC)c1OC (stereo not given) | 78.3% |
| Cc1ccc(COc2ccc(NC(=O)Nc3ccc(Cl)c(C(F)(F)F)c3)cc2)cc1 | 72.4% |
| COc1cccc(C(=O)CSc2nc(-c3ccc(OCc4ccccc4)c(OC)c3)c(C#N)c(=O)[nH]2)c1 | 87.7% |
| Cc1cc(N=C2NC(=O)S/C2=C\c2ccc(F)cc2)n[nH]1 | 2.65% (active) |
| Cn1cc(-c2cc(N)n3nc(-c4cn(C)c5ccccc45)cc3n2)c2cc(F)ccc21 | -67% (active) |
| Cn1cc(/C=C(/SS/C(=C/c2cn(C)c3cccc(C(=O)O)c23)C(=O)O)C(=O)O)c2c(C(=O)O)cccc21 | 88.8% |
| C#C[C@]1(O)CC[C@H]2[C@@H]3CC=C4c5sc(Nc6ccc(N(C)C)cc6)nc5CC[C@]4(C)[C@H]3CC[C@@]21C | 33.8% |
| O=C(c1ccc(Cl)cc1)C(c1c[nH]c2ccccc12)c1c[nH]c2ccccc12 | 31.9% |
| Cc1cc(N=C2NC(=O)/C(=C/c3cc(C(C)(C)C)c(O)c(C(C)(C)C)c3)S2)n[nH]1 | 1.49% (active) |
| COC(=O)CNC(=O)COc1c(OC)c(OC)cc2oc(-c3cccc(C(=O)Nc4ccc(Cl)cc4)c3)cc(=O)c12 | 85.1% |
| COc1ccccc1-n1cc(C#N)c(N)c1C(=O)c1ccc(Cl)cc1Cl | -22.8% (active) |
| Fc1ccc(-c2csc(Nc3cccc(Nc4nc(-c5ccc(F)cc5)cs4)c3)n2)cc1 | 95.2% |

| SMILES | growth |
| --- | --- |
| COc1ccc(-n2c(SCC(=O)NNS(=O)(=O)c3ccccc3)nc3ccc(Cl)cc3c2=O)cc1 | 98.7% |
| COc1cc(C2CC(c3ccccc3)=Nc3c(N)nc(N)nc3N2)ccc1Oc1nc(NCCO)nc(N2CCOCC2)n1 (stereo not given) | 84.3% |
| COc1cccc(O)c1/C=C1\SCc2cc3c(OC)cccc3[o+]c21 | 115% |
| O=C(CC(=O)Nc1ccc(Oc2ncnc3scc(Nc4n[nH]c(=S)s4)c23)cc1)Nc1ccc(Br)cc1 | 95.6% |
| CCOC(=O)c1ccc(NC(=O)CSC(CC(=O)c2sc(Nc3ccccn3)nc2C)c2ccccc2F)cc1 (stereo not given) | -3.07% (active) |
| O=C(CSc1nc2ccccc2c(=O)n1-c1ccc(Cl)cc1)Nc1ccc(-c2nc3ccc([N+](=O)[O-])cc3[nH]2)cc1 | 34.4% |
| O=C(CC(=O)Nc1ccc(Oc2ncnc3scc(Nc4n[nH]c(=S)s4)c23)cc1)Nc1ccc(Cl)cc1 | 87.7% |
| O=C(Nc1ccc(OCc2ccc(F)cc2)cc1)Nc1ccc(Cl)c(C(F)(F)F)c1 | 21% |
| COc1ccc(C2OC[C@@]3(C)C4CC[C@]5(C)C(CC=C6C7CC(C)(C)CC[C@]7(C(=O)O)CC[C@]65C)[C@@]4(C)C[C@@H](O)[C@@H]3O2)cc1 (stereo not given in full) | 97% |
| CC1[C@H]2[C@H](C[C@H]3[C@@H]4CC=C5c6sc(Nc7cccc(Cl)n7)nc6CC[C@]5(C)[C@H]4CC[C@@]32C)O[C@]12CC[C@@H](C)CO2 (stereo not given in full) | 127% |
| COc1cc(Nc2nc(O)c(/C=C3\C=Nc4ccccc43)s2)cc(OC)c1OC | -63.8% (active) |
| COc1ccc(C2c3sc4ccc(C)cc4c3Oc3nc(N)nc(N)c32)cc1 (stereo not given) | 70.9% |
| COc1cc2oc(-c3cccc(C(=O)Nc4ccc(Cl)cc4)c3)cc(=O)c2c(OCCNC(=O)[C@@H](N)CO)c1OC | 121% |
| COc1ccc(C2c3sc4ccc(C)cc4c3Oc3nc[nH]c(=O)c32)cc1 (stereo not given) | 45.8% |
| O=C1NC(=S)S/C1=C\c1cn(-c2ccccc2)nc1-c1ccc([N+](=O)[O-])cc1 | 34.5% |
| COc1ccc2[nH]cc(-c3nc(N)nnc3-c3cn(C)c4ncc(Br)cc34)c2c1 | 23.4% |
| COc1ccc(Cc2nn(CC(=O)N/N=C/c3ccc([N+](=O)[O-])cc3)c(=O)c3c(C)noc23)cc1 | 99.8% |
| CC1(C)CC[C@]2(C(=O)O)CC[C@]3(C)C(=CCC4[C@@]5(C)C[C@@H](O)[C@@H]6OC(c7cccc(F)c7)OC[C@@]6(C)C5CC[C@]43C)C2C1 (stereo not given in full) | 81.6% |
| COc1ccc(Cn2cc(C#N)c(N)c2C(C)=O)c(OC)c1 | 111% |
| Nc1nnc(-c2c[nH]c3ncc(Br)cc23)c(-c2c[nH]c3ccc(Br)cc23)n1 | 43.4% |
